Some test systems named below: DMPK; DYRK1A; DYRK1B; DYRK2; EGFR; EIF2AK1.
What all share (conditions): concentration: 1 μM, replicates: in singlicate; n = 1
The next test relates to T1, DLK.
T1 construct: gene MAP3K12

The next test concerns T2, DMPK2.
T2 construct: gene CDC42BPG

In another test the test system is T3, DRAK1.
T3 construct: gene STK17A

Another test concerns T4, DRAK2.
T4 construct: gene STK17B
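Note: KINOMEscan kinase panel screen.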

Regarding `Nc1nccc2scc(-c3ccc4c(c3)CCN4C(=O)Cc3ccccc3)c12` [GSK2576924], the “%Inh” value in the test with DLK was found to be 7%; with DMPK2, 22%; with DMPK, 0%; in the test with DRAK1, 1%; in the test with DRAK2 it was 0%; in the test on DYRK1A it was 0%. Also, the “%Inh” value was found to be 19% in the test on DYRK1B, 20% in the test on DYRK2, 21% in the test with EGFR and 0% in the test on EIF2AK1.
Consider `COc1cc(Nc2ccnc3ccc(C(F)(F)F)cc23)cc(OC)c1OC` [GW577382], for which the “%Inh” value worked out at 32% in the test with DLK; 4% in the test on DMPK2; 0% in the test on DMPK; 0% in the test with DRAK1; 0% in the test with DRAK2; 4% in the test with DYRK1A. The “%Inh” value in the test on DYRK1B is 16%; with DYRK2, 0%; in the test with EGFR, 27%; with EIF2AK1, 2%.
In the case of `CCn1c(-c2ccoc2)nc2cnccc21` [SB-733887], the “%Inh” value in the test on DLK amounted to 7%; in the test on DMPK2 it was 0%; in the test with DMPK, 0%; with DRAK1, 0%; in the test on DRAK2 it was 0%; in the test with DYRK1A it was 10%. Besides, the “%Inh” value with DYRK1B amounted to 13%; with DYRK2, 6%; in the test with EGFR it was 24%; in the test with EIF2AK1 it was 8%.
In the case of `COc1cccc(C2=C(Nc3cccc(C(=O)O)c3)C(=O)NC2=O)c1` [SB-390770], the “%Inh” value worked out at 0% with DLK; 4% with DMPK2; 0% in the test on DMPK; 0% with DRAK1; 0% with DRAK2; 14% in the test on DYRK1A. The “%Inh” value in the test with DYRK1B is 0%; in the test with DYRK2 it was 0%; in the test on EGFR it was 12%; with EIF2AK1 it was 0%.

The values are drawn from paper PMC5540273 (PLoS ONE, 2017).
